# Assay results as given in paper PMC11006913.
# Residue numbers refer to the chain shown, from its start.
# Assays:
# Experiment in all cases: PBM; 200 nM protein, PBS
# Details in all cases: dsDNA, one strand shown
# [1] = molecular target: SHOX (Homo sapiens, UniProt O15266 103-189)
# [2] = molecular target: ALX4 (Homo sapiens, UniProt Q9H161 200-286)
# [3] = molecular target: ALX4 (Homo sapiens, UniProt Q9H161 200-286, Q225E)
# [4] = molecular target: SHOX (Homo sapiens, UniProt O15266 103-189, R173C)
# [5] = molecular target: T1, PAX4 (Homo sapiens, UniProt O43316 9-242, R200K)
# T1 sequence: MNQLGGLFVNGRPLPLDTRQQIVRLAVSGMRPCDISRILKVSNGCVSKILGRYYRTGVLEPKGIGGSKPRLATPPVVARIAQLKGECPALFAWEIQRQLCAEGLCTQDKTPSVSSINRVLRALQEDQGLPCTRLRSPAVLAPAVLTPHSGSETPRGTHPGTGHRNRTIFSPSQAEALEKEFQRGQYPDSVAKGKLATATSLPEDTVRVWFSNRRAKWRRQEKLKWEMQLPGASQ
# [6] = molecular target: T2, PAX4 (Homo sapiens, UniProt O43316 9-242)
# T2 sequence: T1 sequence with K192R
# [7] = molecular target: MSX2 (Homo sapiens, UniProt P35548 130-214, R199I)
# [8] = molecular target: ALX1 (Homo sapiens, UniProt Q15699 118-204, L144V)
# [9] = molecular target: ALX3 (Homo sapiens, UniProt O95076 139-225, N203Q)
# [10] = molecular target: T3, PAX4 (Homo sapiens, UniProt O43316 9-242, R200Q)
# T3 sequence: T1 sequence with K192Q
# [11] = molecular target: ALX1 (Homo sapiens, UniProt Q15699 118-204, L144R)
# [12] = molecular target: T4, PAX4 (Homo sapiens, UniProt O43316 9-242, F177V)
# T4 sequence: T1 sequence with F169V, K192R
# [13] = molecular target: MSX2 (Homo sapiens, UniProt P35548 130-214)
# [14] = molecular target: ALX3 (Homo sapiens, UniProt O95076 139-225)
# [15] = molecular target: T5, PAX4 (Homo sapiens, UniProt O43316 9-242, F177Y)
# T5 sequence: T1 sequence with F169Y, K192R
# [16] = molecular target: PROP1 (Homo sapiens, UniProt O75360 56-141)
# [17] = molecular target: PROP1 (Homo sapiens, UniProt O75360 56-141, R99H)
# [18] = molecular target: ALX3 (Homo sapiens, UniProt O95076 139-225, L168Q)
# [19] = molecular target: ALX3 (Homo sapiens, UniProt O95076 139-225, L168V)
# [20] = molecular target: PROP1 (Homo sapiens, UniProt O75360 56-141, F88S)
# [21] = molecular target: MSX2 (Homo sapiens, UniProt P35548 130-214, F161Y)
# [22] = molecular target: T6, PAX4 (Homo sapiens, UniProt O43316 9-242, R227W)
# T6 sequence: T1 sequence with K192R, R219W
# [23] = molecular target: ALX1 (Homo sapiens, UniProt Q15699 118-204)
# [24] = molecular target: ALX3 (Homo sapiens, UniProt O95076 139-225, N203S)
# [25] = molecular target: HESX1 (Homo sapiens, UniProt Q9UBX0 95-180, R109Q)
# [26] = molecular target: HESX1 (Homo sapiens, UniProt Q9UBX0 95-180, P111T)
# [27] = molecular target: HOXA2 (Homo sapiens, UniProt O43364 129-215, R185T)
# [28] = molecular target: HOXA2 (Homo sapiens, UniProt O43364 129-215, R185K)
# [29] = molecular target: HOXA2 (Homo sapiens, UniProt O43364 129-215, Y150S)
# [30] = molecular target: HOXA2 (Homo sapiens, UniProt O43364 129-215)
# [31] = molecular target: HOXA7 (Homo sapiens, UniProt P31268 116-202)
# [32] = molecular target: HOXA7 (Homo sapiens, UniProt P31268 116-202, W177C)
# [33] = molecular target: HOXB9 (Homo sapiens, UniProt P17482 171-250)
# [34] = molecular target: PRRX1 (Homo sapiens, UniProt P54821 80-166, F113S)
# [35] = molecular target: PRRX1 (Homo sapiens, UniProt P54821 80-166)
# [36] = molecular target: T7, NKX2-6 (Homo sapiens, UniProt A6NCS4 118-204, R150C)
# T7 sequence: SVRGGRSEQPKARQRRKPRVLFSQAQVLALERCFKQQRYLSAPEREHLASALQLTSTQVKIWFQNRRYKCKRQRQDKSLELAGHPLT
# [37] = molecular target: HOXC10 (Homo sapiens, UniProt Q9NYD6 254-340)
# [38] = molecular target: HOXC10 (Homo sapiens, UniProt Q9NYD6 254-340, K271E)
# HOXC10 (Homo sapiens, UniProt Q9NYD6 254-340, K271E), sequence (Q9NYD6 254-340 K271E): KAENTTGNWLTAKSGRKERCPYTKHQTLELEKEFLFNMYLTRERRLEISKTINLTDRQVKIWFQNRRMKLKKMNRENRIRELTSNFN
# ALX1 (Homo sapiens, UniProt Q15699 118-204, L144R), sequence (Q15699 118-204 L144R): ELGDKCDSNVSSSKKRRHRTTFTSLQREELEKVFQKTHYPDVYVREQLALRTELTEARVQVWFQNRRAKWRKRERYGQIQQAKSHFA
# ALX1 (Homo sapiens, UniProt Q15699 118-204, L144V), sequence (Q15699 118-204 L144V): as the sequence (Q15699 118-204 L144R) above, with R27V counted along it
# ALX3 (Homo sapiens, UniProt O95076 139-225), sequence (O95076 139-225): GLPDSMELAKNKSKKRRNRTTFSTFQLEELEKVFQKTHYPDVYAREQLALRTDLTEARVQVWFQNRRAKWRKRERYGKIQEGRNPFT
# ALX1 (Homo sapiens, UniProt Q15699 118-204), sequence (Q15699 118-204): as the sequence (Q15699 118-204 L144R) above, with R27L counted along it
# SHOX (Homo sapiens, UniProt O15266 103-189, R173C), sequence (O15266 103-189 R173C): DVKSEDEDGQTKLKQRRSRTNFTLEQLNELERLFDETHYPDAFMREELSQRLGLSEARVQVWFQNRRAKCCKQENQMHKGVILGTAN
# SHOX (Homo sapiens, UniProt O15266 103-189), sequence (O15266 103-189): as the sequence (O15266 103-189 R173C) above, with C71R counted along it
# ALX3 (Homo sapiens, UniProt O95076 139-225, L168V), sequence (O95076 139-225 L168V): as the sequence (O95076 139-225) above, with L30V counted along it
# PROP1 (Homo sapiens, UniProt O75360 56-141, R99H), sequence (O75360 56-141 R99H): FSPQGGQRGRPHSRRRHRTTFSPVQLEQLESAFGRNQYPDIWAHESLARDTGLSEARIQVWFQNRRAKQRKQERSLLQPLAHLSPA
# MSX2 (Homo sapiens, UniProt P35548 130-214, F161Y), sequence (P35548 130-214 F161Y): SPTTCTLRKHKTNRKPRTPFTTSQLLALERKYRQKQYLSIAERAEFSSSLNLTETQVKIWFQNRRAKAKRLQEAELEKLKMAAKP
# ALX3 (Homo sapiens, UniProt O95076 139-225, N203Q), sequence (O95076 139-225 N203Q): as the sequence (O95076 139-225) above, with N65Q counted along it
# ALX4 (Homo sapiens, UniProt Q9H161 200-286), sequence (Q9H161 200-286): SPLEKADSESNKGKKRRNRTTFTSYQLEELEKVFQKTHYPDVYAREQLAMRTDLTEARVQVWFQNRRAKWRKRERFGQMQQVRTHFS
# MSX2 (Homo sapiens, UniProt P35548 130-214, R199I), sequence (P35548 130-214 R199I): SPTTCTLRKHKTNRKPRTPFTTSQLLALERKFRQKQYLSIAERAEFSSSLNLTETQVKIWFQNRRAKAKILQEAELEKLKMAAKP
# ALX3 (Homo sapiens, UniProt O95076 139-225, N203S), sequence (O95076 139-225 N203S): as the sequence (O95076 139-225) above, with N65S counted along it
# MSX2 (Homo sapiens, UniProt P35548 130-214), sequence (P35548 130-214): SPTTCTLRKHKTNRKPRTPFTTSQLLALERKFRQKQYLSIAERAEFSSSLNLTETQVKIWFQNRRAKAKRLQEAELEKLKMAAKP
# ALX3 (Homo sapiens, UniProt O95076 139-225, L168Q), sequence (O95076 139-225 L168Q): as the sequence (O95076 139-225) above, with L30Q counted along it
# ALX4 (Homo sapiens, UniProt Q9H161 200-286, Q225E), sequence (Q9H161 200-286 Q225E): as the sequence (Q9H161 200-286) above, with Q26E counted along it
# HOXA7 (Homo sapiens, UniProt P31268 116-202), sequence (P31268 116-202): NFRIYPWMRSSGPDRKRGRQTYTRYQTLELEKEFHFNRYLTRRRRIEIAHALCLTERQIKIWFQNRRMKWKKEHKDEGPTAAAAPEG
# HOXA7 (Homo sapiens, UniProt P31268 116-202, W177C), sequence (P31268 116-202 W177C): as the sequence (P31268 116-202) above, with W62C counted along it
# HOXC10 (Homo sapiens, UniProt Q9NYD6 254-340), sequence (Q9NYD6 254-340): as the sequence (Q9NYD6 254-340 K271E) above, with E18K counted along it
# HOXB9, sequence (P17482 171-250): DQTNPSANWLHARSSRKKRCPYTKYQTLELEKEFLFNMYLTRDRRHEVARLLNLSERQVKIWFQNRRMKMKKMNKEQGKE
# PROP1 (Homo sapiens, UniProt O75360 56-141, F88S), sequence (O75360 56-141 F88S): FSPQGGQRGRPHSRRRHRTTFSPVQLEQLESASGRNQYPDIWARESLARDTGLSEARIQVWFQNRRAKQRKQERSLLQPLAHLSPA
# HOXA2 (Homo sapiens, UniProt O43364 129-215, Y150S), sequence (O43364 129-215 Y150S): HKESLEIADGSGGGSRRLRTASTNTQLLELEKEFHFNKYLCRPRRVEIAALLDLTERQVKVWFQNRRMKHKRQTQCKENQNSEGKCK
# HOXA2 (Homo sapiens, UniProt O43364 129-215, R185T), sequence (O43364 129-215 R185T): as the sequence (O43364 129-215 Y150S) above, with S22Y, R57T counted along it
# PROP1 (Homo sapiens, UniProt O75360 56-141), sequence (O75360 56-141): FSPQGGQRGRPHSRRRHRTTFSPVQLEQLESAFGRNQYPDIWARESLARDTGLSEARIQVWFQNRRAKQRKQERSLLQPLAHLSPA
# PRRX1 (Homo sapiens, UniProt P54821 80-166), sequence (P54821 80-166): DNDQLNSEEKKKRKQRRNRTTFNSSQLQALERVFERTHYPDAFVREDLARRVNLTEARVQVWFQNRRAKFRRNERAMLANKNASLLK
# HOXA2 (Homo sapiens, UniProt O43364 129-215, R185K), sequence (O43364 129-215 R185K): as the sequence (O43364 129-215 Y150S) above, with S22Y, R57K counted along it
# HOXA2 (Homo sapiens, UniProt O43364 129-215), sequence (O43364 129-215): as the sequence (O43364 129-215 Y150S) above, with S22Y counted along it
# HESX1 (Homo sapiens, UniProt Q9UBX0 95-180, R109Q), sequence (Q9UBX0 95-180 R109Q): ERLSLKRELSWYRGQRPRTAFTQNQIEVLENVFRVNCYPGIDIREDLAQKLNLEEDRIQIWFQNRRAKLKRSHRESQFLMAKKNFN
# PRRX1 (Homo sapiens, UniProt P54821 80-166, F113S), sequence (P54821 80-166 F113S): as the sequence (P54821 80-166) above, with F34S counted along it
# HESX1 (Homo sapiens, UniProt Q9UBX0 95-180, P111T), sequence (Q9UBX0 95-180 P111T): as the sequence (Q9UBX0 95-180 R109Q) above, with Q15R, P17T counted along it
sequence,measurement,setting,value
CCCTCCCG,binding signal,[1],"6.94 upbm affinity estimate (log intensity, higher = more binding, comparable within an allelic series)"
same,binding signal,[2],"8.02 upbm affinity estimate (log intensity, higher = more binding, comparable within an allelic series)"
same,binding signal,[3],"8.18 upbm affinity estimate (log intensity, higher = more binding, comparable within an allelic series)"
same,binding signal,[4],"7.03 upbm affinity estimate (log intensity, higher = more binding, comparable within an allelic series)"
CAAATTAG,binding signal,[1],"11.8 upbm affinity estimate (log intensity, higher = more binding, comparable within an allelic series)"
same,binding signal,[2],"13.6 upbm affinity estimate (log intensity, higher = more binding, comparable within an allelic series)"
same,binding signal,[5],"11.8 upbm affinity estimate (log intensity, higher = more binding, comparable within an allelic series)"
same,binding signal,[6],"12.4 upbm affinity estimate (log intensity, higher = more binding, comparable within an allelic series)"
same,binding signal,[3],"12.4 upbm affinity estimate (log intensity, higher = more binding, comparable within an allelic series)"
same,binding signal,[7],"12.1 upbm affinity estimate (log intensity, higher = more binding, comparable within an allelic series)"
same,binding signal,[8],"11.3 upbm affinity estimate (log intensity, higher = more binding, comparable within an allelic series)"
same,binding signal,[9],"8.31 upbm affinity estimate (log intensity, higher = more binding, comparable within an allelic series)"
same,binding signal,[10],"12.3 upbm affinity estimate (log intensity, higher = more binding, comparable within an allelic series)"
same,binding signal,[4],"9.26 upbm affinity estimate (log intensity, higher = more binding, comparable within an allelic series)"
same,binding signal,[11],"10.9 upbm affinity estimate (log intensity, higher = more binding, comparable within an allelic series)"
same,binding signal,[12],"10.4 upbm affinity estimate (log intensity, higher = more binding, comparable within an allelic series)"
same,binding signal,[13],"13.3 upbm affinity estimate (log intensity, higher = more binding, comparable within an allelic series)"
same,binding signal,[14],"12.2 upbm affinity estimate (log intensity, higher = more binding, comparable within an allelic series)"
same,binding signal,[15],"11 upbm affinity estimate (log intensity, higher = more binding, comparable within an allelic series)"
same,binding signal,[16],"11.1 upbm affinity estimate (log intensity, higher = more binding, comparable within an allelic series)"
same,binding signal,[17],"10.7 upbm affinity estimate (log intensity, higher = more binding, comparable within an allelic series)"
same,binding signal,[18],"10.1 upbm affinity estimate (log intensity, higher = more binding, comparable within an allelic series)"
same,binding signal,[19],"9.51 upbm affinity estimate (log intensity, higher = more binding, comparable within an allelic series)"
same,binding signal,[20],"7.47 upbm affinity estimate (log intensity, higher = more binding, comparable within an allelic series)"
same,binding signal,[21],"12.9 upbm affinity estimate (log intensity, higher = more binding, comparable within an allelic series)"
same,binding signal,[22],"11 upbm affinity estimate (log intensity, higher = more binding, comparable within an allelic series)"
same,binding signal,[23],"12.1 upbm affinity estimate (log intensity, higher = more binding, comparable within an allelic series)"
same,binding signal,[24],"8.39 upbm affinity estimate (log intensity, higher = more binding, comparable within an allelic series)"
AATTAGGG,binding signal,[1],"11.7 upbm affinity estimate (log intensity, higher = more binding, comparable within an allelic series)"
same,binding signal,[5],"11.6 upbm affinity estimate (log intensity, higher = more binding, comparable within an allelic series)"
same,binding signal,[6],"12.2 upbm affinity estimate (log intensity, higher = more binding, comparable within an allelic series)"
same,binding signal,[8],"11.4 upbm affinity estimate (log intensity, higher = more binding, comparable within an allelic series)"
same,binding signal,[10],"11.8 upbm affinity estimate (log intensity, higher = more binding, comparable within an allelic series)"
same,binding signal,[4],"9.29 upbm affinity estimate (log intensity, higher = more binding, comparable within an allelic series)"
same,binding signal,[11],"10.8 upbm affinity estimate (log intensity, higher = more binding, comparable within an allelic series)"
same,binding signal,[12],"10.3 upbm affinity estimate (log intensity, higher = more binding, comparable within an allelic series)"
same,binding signal,[15],"10.8 upbm affinity estimate (log intensity, higher = more binding, comparable within an allelic series)"
same,binding signal,[25],"8.69 upbm affinity estimate (log intensity, higher = more binding, comparable within an allelic series)"
same,binding signal,[17],"10.9 upbm affinity estimate (log intensity, higher = more binding, comparable within an allelic series)"
same,binding signal,[26],"10.1 upbm affinity estimate (log intensity, higher = more binding, comparable within an allelic series)"
same,binding signal,[22],"10.8 upbm affinity estimate (log intensity, higher = more binding, comparable within an allelic series)"
same,binding signal,[23],"12 upbm affinity estimate (log intensity, higher = more binding, comparable within an allelic series)"
CCTTGCCC,binding signal,[1],"7.09 upbm affinity estimate (log intensity, higher = more binding, comparable within an allelic series)"
same,binding signal,[27],"7.28 upbm affinity estimate (log intensity, higher = more binding, comparable within an allelic series)"
same,binding signal,[4],"7.14 upbm affinity estimate (log intensity, higher = more binding, comparable within an allelic series)"
same,binding signal,[28],"10.4 upbm affinity estimate (log intensity, higher = more binding, comparable within an allelic series)"
same,binding signal,[29],"10.4 upbm affinity estimate (log intensity, higher = more binding, comparable within an allelic series)"
same,binding signal,[30],"7.27 upbm affinity estimate (log intensity, higher = more binding, comparable within an allelic series)"
TAACAATA,binding signal,[1],"8.71 upbm affinity estimate (log intensity, higher = more binding, comparable within an allelic series)"
same,binding signal,[31],"9.77 upbm affinity estimate (log intensity, higher = more binding, comparable within an allelic series)"
same,binding signal,[32],"8.92 upbm affinity estimate (log intensity, higher = more binding, comparable within an allelic series)"
GCAAATTA,binding signal,[1],"11.6 upbm affinity estimate (log intensity, higher = more binding, comparable within an allelic series)"
same,binding signal,[5],"11.6 upbm affinity estimate (log intensity, higher = more binding, comparable within an allelic series)"
same,binding signal,[6],"12.1 upbm affinity estimate (log intensity, higher = more binding, comparable within an allelic series)"
same,binding signal,[8],"11.2 upbm affinity estimate (log intensity, higher = more binding, comparable within an allelic series)"
same,binding signal,[10],"11.9 upbm affinity estimate (log intensity, higher = more binding, comparable within an allelic series)"
same,binding signal,[4],"8.89 upbm affinity estimate (log intensity, higher = more binding, comparable within an allelic series)"
same,binding signal,[11],"10.8 upbm affinity estimate (log intensity, higher = more binding, comparable within an allelic series)"
same,binding signal,[12],"10.3 upbm affinity estimate (log intensity, higher = more binding, comparable within an allelic series)"
same,binding signal,[15],"10.8 upbm affinity estimate (log intensity, higher = more binding, comparable within an allelic series)"
same,binding signal,[22],"10.8 upbm affinity estimate (log intensity, higher = more binding, comparable within an allelic series)"
same,binding signal,[23],"12 upbm affinity estimate (log intensity, higher = more binding, comparable within an allelic series)"
CAAGCTTG,binding signal,[1],"7.28 upbm affinity estimate (log intensity, higher = more binding, comparable within an allelic series)"
same,binding signal,[7],"9.71 upbm affinity estimate (log intensity, higher = more binding, comparable within an allelic series)"
same,binding signal,[4],"7.33 upbm affinity estimate (log intensity, higher = more binding, comparable within an allelic series)"
same,binding signal,[13],"9.69 upbm affinity estimate (log intensity, higher = more binding, comparable within an allelic series)"
same,binding signal,[21],"9.69 upbm affinity estimate (log intensity, higher = more binding, comparable within an allelic series)"
GATATGTA,binding signal,[1],"8.18 upbm affinity estimate (log intensity, higher = more binding, comparable within an allelic series)"
same,binding signal,[33],"9.76 upbm affinity estimate (log intensity, higher = more binding, comparable within an allelic series)"
same,binding signal,[4],"7.81 upbm affinity estimate (log intensity, higher = more binding, comparable within an allelic series)"
AATAATAC,binding signal,[1],"9.32 upbm affinity estimate (log intensity, higher = more binding, comparable within an allelic series)"
same,binding signal,[34],"10.6 upbm affinity estimate (log intensity, higher = more binding, comparable within an allelic series)"
same,binding signal,[14],"10.3 upbm affinity estimate (log intensity, higher = more binding, comparable within an allelic series)"
same,binding signal,[35],"12.3 upbm affinity estimate (log intensity, higher = more binding, comparable within an allelic series)"
CACCACCC,binding signal,[1],"7.17 upbm affinity estimate (log intensity, higher = more binding, comparable within an allelic series)"
same,binding signal,[5],"9.48 upbm affinity estimate (log intensity, higher = more binding, comparable within an allelic series)"
same,binding signal,[6],"9.49 upbm affinity estimate (log intensity, higher = more binding, comparable within an allelic series)"
same,binding signal,[36],"9.46 upbm affinity estimate (log intensity, higher = more binding, comparable within an allelic series)"
same,binding signal,[10],"9.54 upbm affinity estimate (log intensity, higher = more binding, comparable within an allelic series)"
same,binding signal,[4],"7.25 upbm affinity estimate (log intensity, higher = more binding, comparable within an allelic series)"
same,binding signal,[12],"9.4 upbm affinity estimate (log intensity, higher = more binding, comparable within an allelic series)"
same,binding signal,[15],"9.47 upbm affinity estimate (log intensity, higher = more binding, comparable within an allelic series)"
same,binding signal,[22],"9.4 upbm affinity estimate (log intensity, higher = more binding, comparable within an allelic series)"
GCCTGCCC,binding signal,[1],"7.04 upbm affinity estimate (log intensity, higher = more binding, comparable within an allelic series)"
same,binding signal,[37],"10.1 upbm affinity estimate (log intensity, higher = more binding, comparable within an allelic series)"
same,binding signal,[8],"6.56 upbm affinity estimate (log intensity, higher = more binding, comparable within an allelic series)"
same,binding signal,[9],"7.64 upbm affinity estimate (log intensity, higher = more binding, comparable within an allelic series)"
same,binding signal,[4],"7.13 upbm affinity estimate (log intensity, higher = more binding, comparable within an allelic series)"
same,binding signal,[11],"6.58 upbm affinity estimate (log intensity, higher = more binding, comparable within an allelic series)"
same,binding signal,[38],"10 upbm affinity estimate (log intensity, higher = more binding, comparable within an allelic series)"
same,binding signal,[14],"7.67 upbm affinity estimate (log intensity, higher = more binding, comparable within an allelic series)"
same,binding signal,[18],"7.69 upbm affinity estimate (log intensity, higher = more binding, comparable within an allelic series)"
same,binding signal,[19],"7.69 upbm affinity estimate (log intensity, higher = more binding, comparable within an allelic series)"
same,binding signal,[23],"6.62 upbm affinity estimate (log intensity, higher = more binding, comparable within an allelic series)"
same,binding signal,[24],"7.72 upbm affinity estimate (log intensity, higher = more binding, comparable within an allelic series)"
